Screens from PubChem BioAssay.
An excerpt weighted towards active compounds, which were near 9.4% of everything screened.
FLuc counter – counter-screen for miR-21 project: firefly luciferase inhibitors or activators | P08659 | AID 588342 | 6.9% of 360,000 active | Potency, µM (highest dose often 57.5 µM), most hits filed as inhibitors | purified FLuc, Km substrates, luminescence inhibition; further: nearly all actives have a fitted effect of over 55% in size
Target sequence (P08659 whole entry, looked up): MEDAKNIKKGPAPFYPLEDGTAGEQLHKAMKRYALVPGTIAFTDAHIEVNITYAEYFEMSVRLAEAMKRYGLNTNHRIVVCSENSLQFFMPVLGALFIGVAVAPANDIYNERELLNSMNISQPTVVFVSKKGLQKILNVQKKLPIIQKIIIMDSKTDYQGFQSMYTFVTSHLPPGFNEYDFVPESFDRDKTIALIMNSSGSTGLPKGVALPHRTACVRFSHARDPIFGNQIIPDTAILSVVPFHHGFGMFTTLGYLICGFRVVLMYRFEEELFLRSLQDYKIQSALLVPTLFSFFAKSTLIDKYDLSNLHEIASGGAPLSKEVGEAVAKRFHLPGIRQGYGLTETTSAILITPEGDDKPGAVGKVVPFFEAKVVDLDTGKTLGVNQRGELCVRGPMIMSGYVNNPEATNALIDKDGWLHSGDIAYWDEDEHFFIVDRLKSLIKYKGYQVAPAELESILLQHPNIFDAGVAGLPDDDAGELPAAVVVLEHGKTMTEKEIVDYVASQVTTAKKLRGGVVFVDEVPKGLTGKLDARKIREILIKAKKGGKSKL
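Purified P. pyralis luciferase, 10 nM final, with Km-level 10 uM D-luciferin and 10 uM ATP in 50 mM Tris acetate pH 7.5, 10 mM Mg acetate, 0.01% Tween-20, 0.05% BSA; 6-point qHTS titration about 60 µM downward; luminescence read.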
ELG1 genotoxic – inducers of genotoxicity in HEK293T ELG1-luciferase cells; HEK293T ELG1-luciferase reporter, luminescence, 16 h; Potency, µM (highest dose often 46 µM), most hits filed as activators; 1.3% of 330,000 active; AID 504466; further: nearly all actives have a fitted effect of over 60% in size
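Luminescence read-out: rising ELG1-luciferase signal, reflecting elevated ELG1 protein under genetic stress, flags genotoxic compounds. Cells were treated for 16 hr at 37 °C before ONE-Glo detection.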
ELG1 DNA repair – blocks ELG1-dependent DNA repair in HEK293T cells; 2.3% of 330,000 active; HEK293T ELG1-luciferase reporter, luminescence, 16 h; DNA damage induced by 5-fluorouridine; Potency, µM (series often up to 46.1 µM), most hits filed as inhibitors; further: nearly all actives have a fitted effect of over 55% in size
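Reporter activity after DNA damage by 5-fluorouridine is monitored. Compound-treated cells incubate 16 hr at 37 °C, then ONE-Glo is added for 30 min before luminescence reading.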
Rab9 promoter act – activates the Rab9 promoter; Potency, µM (series often up to 9.22 µM), actives largely listed as activators; 2.8% of 320,000 active; Huh7 Rab9 promoter-luciferase reporter, luminescence, 24 h; further: nearly all actives have a fitted effect of over 60% in size
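Huh7 cells stably carrying Rab9 promoter–luciferase reporter, plated 1500 cells/well, compound added after 2 h and incubated 24 h at 37 °C; luciferase luminescence then read after 10 min with detection reagent.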
NPC1 promoter act – activators of NPC1 promoter. Potency, µM (top dose mostly 9.22 µM), usual class: activators. 2.4% of 320,000 active. AID 485313. Huh7 NPC1 promoter luciferase reporter, 24 h; further: nearly all actives have a fitted effect of over 60% in size
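Stable NPC1-promoter luciferase Huh7 line; cpd (DMSO) 24 h, 37 °C, 5% CO2; Amplite luciferase reagent 10 min RT; luminescence readout. qHTS format.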
SMN2 splice enh – increases expression of the SMN2 splice variant; HEK293 SMN2-luciferase splicing reporter, luminescence, 30-36 h; Potency, µM (top dose mostly 46.1 µM), hits mostly activators; 2.8% of 210,000 active; AID 1458; further: nearly all actives have a fitted effect of over 55% in size
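qHTS luciferase splicing reporter: luminescence rises when SMN2 exon 7 is included in transfected HEK293 cells. Compound exposure lasted 30-36 h at 37C, with 4.5 mM final sodium butyrate as control, followed by a ONE-Glo read.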
Hits are given with their value; - = inactive; ? = inconclusive; . = no result shown; [ ] = another dose, or the depositor's remark. The call rests on the fitted dose curve; in most records, active means well fitted curve in the direction sought with a large enough effect; inconclusive means small, poorly fitted or top-dose-only effect, or another doubt; inactive means no such curve, though single readings can be large; an effect the other way counts as inactive or inconclusive.

SMILES | FLuc counter | ELG1 genotoxic | ELG1 DNA repair | Rab9 promoter act | NPC1 promoter act | SMN2 splice enh
COc1ccccc1NC1=Nc2cccc3cccc1c23 | 19µM | - | - | - | - | .
CCOc1ccc(OCC)c(NC(=O)C2CCN(S(=O)(=O)c3ccc(Br)s3)CC2)c1 | - | . | . | . | . | -
O=C(Nc1cccc(S(=O)(=O)NC2=NCCC2)c1)c1ccccc1 | . | - | - | . | . | .
C/C(=N\NC(=O)c1cc2c(s1)CCC(C)C2)c1ccncc1 (centres undefined) | 9.5µM | - | - | - | - | -
CCOC(=O)c1cnn(-c2ncnc3c2oc2ccccc23)c1N | 1.1µM | 1.6µM | ? | 1.1µM | 1.3µM | 10µM
CCOC(=O)c1[nH]c(C)c(C(=O)OCC(=O)NCc2ccc(OC)c(OC)c2)c1C | - | - | 11.2µM | - | - | .
CCc1nnc(NC(=O)CSc2nc3c(cc2C#N)CCCC3)s1 | 0.85µM | ? | ? | 0.5µM | 0.89µM | 5.6µM
O=C(Nc1ccc(N2CCCCC2)cc1)c1cccnc1 | 21µM | 9.2µM | ? | ? | ? | 22µM
COc1ccc(N=C2NN=C(c3ccc4c(c3)OCCO4)CS2)cc1 | ? | - | - | - | - | -
O=C(O)/C(=C1\OC(=O)c2ccccc21)c1ccccc1 | 27µM | - | - | - | - | -
O=C(OCCCCOC(=O)c1ccccc1)c1ccccc1 | - | - | - | - | - | .
Cc1[nH]c2ccccc2c1C(=O)CSC(=S)N1CCCCC1 | 9.5µM | ? | ? | ? | ? | 8.9µM
O=C(c1cc(-c2cccnc2)nc2ccc(Br)cc12)N1CCN(c2ncccn2)CC1 | 21µM | - | ? | - | - | -
C[C@@H]1C(=O)NC2=Nc3cccc(Cl)c3CN21 | . | . | . | - | - | -
O=C1/C(=C/c2ccc(N3CCCC3)cc2)NC(=S)N1C1CC1 | 12µM | - | ? | ? | - | -
Cc1ccc(-c2csc(N3CCC(C(N)=O)CC3)n2)cc1 | 10.7µM | - | ? | 2µM | 1.26µM | .
O=C(Nc1cccnc1)c1ccc(Cl)c(S(=O)(=O)N2CCc3ccccc32)c1 | - | - | 13µM | - | - | -
Cc1ccc(C(=O)/C=C/C(=O)c2ccc(C)cc2)cc1 | ? | - | ? | - | - | -
CCCCOC(=O)c1nnc(-c2ccccc2)o1 | 12µM | - | - | - | - | .
O=C(c1cc(-c2ccc(F)cc2)on1)N1CCCC1 | 2.69µM | ? | ? | 0.631µM | 0.794µM | .
Cc1ccc(CNC(=O)C2CCCN(S(=O)(=O)c3ccc4c(c3)oc(=O)n4C)C2)cc1 (centres undefined) | - | . | . | . | . | -
Cc1ccc(Nc2ccc(N3CCN(C(=O)c4cccc([N+](=O)[O-])c4)CC3)nn2)cc1 | - | . | . | . | . | .
O=C(NC(=S)Nc1ccc2c(c1)C(=O)c1ccccc1C2=O)c1ccc(F)cc1 | 17µM | ? | ? | ? | ? | 11µM
O=C(Nc1ccc(S(=O)(=O)N2CCCCC2)cc1)c1ccc(CN2CCOCC2)cc1 | - | - | 7.31µM | - | - | -
O=C(CCCOc1ccccc1)N1CCN(S(=O)(=O)c2ccccc2)CC1 | . | - | - | - | - | .
SMILES | FLuc counter | ELG1 genotoxic | ELG1 DNA repair | Rab9 promoter act | NPC1 promoter act | SMN2 splice enh
CC(=O)Nc1cccc(-c2csc(N)n2)c1 | - | - | - | - | - | -
CC1(C)Cc2nc3oc4c(N(CCO)Cc5ccccc5)ncnc4c3cc2CO1 | - | - | 18µM | - | - | -
CCc1ccccc1NC(=O)Cn1c(=O)nc(-c2ccccc2)c2ccccc21 | - | . | . | . | . | .
Cn1nc(C(=O)Nc2ccc(Br)cc2)cc1C(=O)Nc1ccc(Br)cc1 | - | - | - | - | - | .
O=C(Nc1ccc(Cl)c(S(=O)(=O)N2CCOCC2)c1)c1ccncc1 | . | - | ? | . | . | .
Cc1ccc(-n2nc(C(=O)Nc3ccc(Cl)cn3)c3c4ccccc4n(C)c3c2=O)cc1 | - | . | . | . | . | -
COc1ccc(C(=O)C23CC4CC(C2)CC(C(=O)c2ccc(OC)cc2)(C4)C3)cc1 | - | - | 5.8µM | - | - | -
Cc1oc2c(c1C(=O)Nc1ccc(Cl)cc1F)C1=NCCN1C=N2 | - | . | . | . | . | .
CC(NC(=O)c1ccco1)c1nc(-c2ccc(C(C)(C)C)cc2)no1 (centres undefined) | 17µM | - | - | - | - | .
COc1ccc(-c2csc(N3CCN(c4cc(C)nc5ccccc45)CC3)n2)cc1OC | - | - | 8.2µM | - | - | -
CC1CCN(c2nc3ccc(C(=O)NCc4ccccc4)cc3s2)CC1 | 12µM | . | . | . | . | -
COc1ccccc1NC(=O)c1oc2ccccc2c1NC(=O)COc1cccc(C)c1 | - | . | . | . | . | -
COc1ccc(/C=C/C(=O)OCC(=O)Nc2cc(S(=O)(=O)N(C)C)ccc2Cl)cc1 | 12µM | - | - | - | - | -
CCN=c1scc(C)n1/N=C/c1cc(Br)c(O)c(Br)c1 | 19µM | - | ? | - | - | ?
COc1ccc(-c2noc(N3CCC(C(=O)N(C)c4cc(Cl)ccc4OC)CC3)n2)cc1 | - | . | . | . | . | .
CCOC(=O)Cc1ccc(NC(=O)c2ccccc2Br)cc1 | 19µM | - | ? | - | - | -
Cc1ccc2nc(-c3ccc(NC(=O)COc4ccc(Cl)c(C)c4)cc3)sc2c1 | 21µM | . | . | . | . | 14µM
COC(=O)C1=C(O)/C(=C\c2cc(C)n(-c3ccc(F)cc3)c2C)N=C1C | ? | - | - | - | - | -
CC(C)c1ccc(C2N=C(N)Nc3nc4ccccc4n32)cc1 (centres undefined) | - | . | . | . | . | ?
O=C(NC1CCCCCC1)C(=S)NCCc1ccccc1 | ? | - | ? | - | - | -
Clc1ccc(-c2csc(N/N=C/c3ccco3)n2)cc1 | 13µM | - | ? | ? | ? | .
COc1ccc(C(=O)O/N=C(/c2ccccc2)c2ccncc2)cc1 | ? | ? | ? | - | - | .
COCC(C)n1c(C)cc(C(=O)COC(=O)c2n[nH]c3ccccc23)c1C (centres undefined) | 3.01µM | ? | ? | 0.631µM | 1µM | -
CN(c1ccccc1)S(=O)(=O)c1nnc(NC(=O)c2ccco2)s1 | - | - | - | - | - | .
Cc1cccc(C)c1NC(=O)CN(C)CC(=O)Nc1sc2c(c1C(N)=O)CCC2 | - | - | 7.3µM | - | - | .
COc1ccc(OC)c(NC(=O)CN(c2ccc(C)cc2)S(=O)(=O)c2c(C)noc2C)c1 | - | - | ? | - | - | -
O=C(O)CSc1ncnc2scc(-c3ccccc3)c12 | - | - | - | - | - | .
COc1cccc2cc(-c3nc4ccccc4[nH]3)c(=O)oc12 | 1.7µM | ? | ? | 2.2µM | 1.4µM | .
Cc1ccc(-c2cn3cccc(C)c3n2)cc1 | 1.1µM | ? | ? | 1.4µM | 4µM | .
Cc1c(O)ccc2c(CN(C)Cc3ccccc3)cc(=O)oc12 | ? | - | 13µM | - | - | .
